Reference: article PMC7862700, “An all-to-all approach to the identification of sequence-specific readers for epigenetic DNA modifications on cytosine”

Key:
Experiment in all cases: DAPPL (digital affinity profiling via proximity ligation, sequencing); 10 mM Tris-HCl pH 7.5, 50 mM NaCl, 1 mM DTT, 4% glycerol, room temperature, 30 min; GST-TFs on glutathione beads, 16-mer random dsDNA library, 0.1% formaldehyde crosslink after washing; high values mean tight binding
FLI1 = biological target: T1, FLI1 (Homo sapiens, UniProt Q01543 1-452); conditions: protein: recombinant; tags: N-terminal GST; dsDNA, one strand shown
T1 sequence: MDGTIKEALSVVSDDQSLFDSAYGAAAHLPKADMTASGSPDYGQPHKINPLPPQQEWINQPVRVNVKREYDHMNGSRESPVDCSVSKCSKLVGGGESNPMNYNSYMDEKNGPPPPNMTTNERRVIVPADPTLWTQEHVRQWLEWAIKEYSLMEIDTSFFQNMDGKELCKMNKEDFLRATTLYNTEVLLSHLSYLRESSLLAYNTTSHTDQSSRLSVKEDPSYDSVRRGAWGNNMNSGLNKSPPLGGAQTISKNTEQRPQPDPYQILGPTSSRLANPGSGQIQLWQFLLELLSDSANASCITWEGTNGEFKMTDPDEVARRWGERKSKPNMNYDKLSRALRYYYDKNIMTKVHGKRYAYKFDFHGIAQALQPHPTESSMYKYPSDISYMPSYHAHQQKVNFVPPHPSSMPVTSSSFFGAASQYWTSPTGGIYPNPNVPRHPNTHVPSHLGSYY
Summary of the method: (§1)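 Binding signal is defined as a hexamer's read frequency for one factor over its frequency for the tag-only sample. To obtain reads, GST-fused human transcription factors were expressed in yeast, captured on glutathione beads, barcoded with DNA and pooled with that sample. Pools met 200 nmole of a 16-mer random double-stranded DNA library in Tris/NaCl/DTT/glycerol buffer for 30 min at room temperature before washing, 0.1% formaldehyde crosslinking, proximity ligation (BsaI/T4 ligase, 1 h, 37 °C), PCR and Illumina NextSeq500 sequencing.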

ELK1 = biological target: T2, ELK1 (Homo sapiens, UniProt P19419 1-428); conditions: protein: recombinant; tags: N-terminal GST; dsDNA, one strand shown
T2 sequence: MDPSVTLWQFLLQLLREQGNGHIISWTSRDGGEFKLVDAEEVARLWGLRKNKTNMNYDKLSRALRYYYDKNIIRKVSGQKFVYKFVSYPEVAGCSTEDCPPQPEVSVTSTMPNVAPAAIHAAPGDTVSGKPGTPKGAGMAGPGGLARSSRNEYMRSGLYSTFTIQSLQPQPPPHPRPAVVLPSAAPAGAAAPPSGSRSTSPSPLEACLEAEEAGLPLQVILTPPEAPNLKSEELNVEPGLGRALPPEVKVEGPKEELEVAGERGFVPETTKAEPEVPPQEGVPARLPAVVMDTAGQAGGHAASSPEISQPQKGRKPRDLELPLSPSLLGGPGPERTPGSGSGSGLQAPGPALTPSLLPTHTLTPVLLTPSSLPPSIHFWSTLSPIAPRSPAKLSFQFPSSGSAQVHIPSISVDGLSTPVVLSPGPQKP
Summary of the method: as §1

GABPA = biological target: T3, GABPA (Homo sapiens, UniProt Q06546 1-454); conditions: protein: recombinant; tags: N-terminal GST; dsDNA, one strand shown
T3 sequence: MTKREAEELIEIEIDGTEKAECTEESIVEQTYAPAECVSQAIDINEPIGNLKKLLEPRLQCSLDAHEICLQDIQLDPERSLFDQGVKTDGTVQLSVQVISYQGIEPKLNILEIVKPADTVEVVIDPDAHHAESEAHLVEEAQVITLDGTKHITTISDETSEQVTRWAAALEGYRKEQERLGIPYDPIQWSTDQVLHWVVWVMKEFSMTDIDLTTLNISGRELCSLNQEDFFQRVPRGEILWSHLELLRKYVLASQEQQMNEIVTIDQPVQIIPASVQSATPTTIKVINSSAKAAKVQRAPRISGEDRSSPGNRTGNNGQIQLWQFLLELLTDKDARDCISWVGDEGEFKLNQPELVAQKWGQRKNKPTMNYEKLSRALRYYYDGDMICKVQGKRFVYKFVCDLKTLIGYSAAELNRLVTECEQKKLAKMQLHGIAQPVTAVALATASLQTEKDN
Summary of the method: as §1

ERG = biological target: T4, ERG (Homo sapiens, UniProt P11308 1-479); conditions: protein: recombinant; tags: N-terminal GST; dsDNA, one strand shown
T4 sequence: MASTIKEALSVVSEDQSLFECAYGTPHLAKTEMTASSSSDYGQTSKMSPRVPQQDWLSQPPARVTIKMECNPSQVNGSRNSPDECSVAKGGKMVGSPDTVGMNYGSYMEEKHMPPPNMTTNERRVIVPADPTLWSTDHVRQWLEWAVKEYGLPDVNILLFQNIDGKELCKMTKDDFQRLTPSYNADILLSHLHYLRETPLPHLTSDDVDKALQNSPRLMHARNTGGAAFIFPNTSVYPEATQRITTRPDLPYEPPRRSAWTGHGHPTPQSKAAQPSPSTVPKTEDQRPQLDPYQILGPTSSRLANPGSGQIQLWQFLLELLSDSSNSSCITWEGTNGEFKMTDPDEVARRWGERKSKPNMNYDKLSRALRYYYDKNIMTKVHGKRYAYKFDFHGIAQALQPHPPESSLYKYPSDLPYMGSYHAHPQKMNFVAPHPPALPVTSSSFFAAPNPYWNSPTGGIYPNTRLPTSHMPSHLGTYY
Summary of the method: as §1

ELF1 = ELF1 (Homo sapiens, UniProt P32519 1-619); conditions: protein: recombinant; tags: N-terminal GST; dsDNA, one strand shown
Summary of the method: as §1

EHF = biological target: T5, EHF (Homo sapiens, UniProt Q9NZC4 1-300); conditions: protein: recombinant; tags: N-terminal GST; dsDNA, one strand shown
T5 sequence: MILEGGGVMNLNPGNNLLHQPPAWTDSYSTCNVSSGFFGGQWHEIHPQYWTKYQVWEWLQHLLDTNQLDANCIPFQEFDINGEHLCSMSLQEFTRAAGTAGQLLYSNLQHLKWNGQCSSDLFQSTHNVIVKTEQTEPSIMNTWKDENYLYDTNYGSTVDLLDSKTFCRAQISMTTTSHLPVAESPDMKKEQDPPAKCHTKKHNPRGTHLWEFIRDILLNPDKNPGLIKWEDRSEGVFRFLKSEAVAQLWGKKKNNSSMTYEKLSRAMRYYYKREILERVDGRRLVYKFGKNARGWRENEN
Summary of the method: as §1

SPI1 = SPI1 (Homo sapiens, UniProt P17947 1-270); conditions: protein: recombinant; tags: N-terminal GST; dsDNA, one strand shown
Summary of the method: as §1

SPIB = SPIB (Homo sapiens, UniProt Q01892 1-262); conditions: protein: recombinant; tags: N-terminal GST; dsDNA, one strand shown
Summary of the method: as §1

ELK3 = biological target: T6, ELK3 (Homo sapiens, UniProt P41970 1-407); conditions: protein: recombinant; tags: N-terminal GST; dsDNA, one strand shown
T6 sequence: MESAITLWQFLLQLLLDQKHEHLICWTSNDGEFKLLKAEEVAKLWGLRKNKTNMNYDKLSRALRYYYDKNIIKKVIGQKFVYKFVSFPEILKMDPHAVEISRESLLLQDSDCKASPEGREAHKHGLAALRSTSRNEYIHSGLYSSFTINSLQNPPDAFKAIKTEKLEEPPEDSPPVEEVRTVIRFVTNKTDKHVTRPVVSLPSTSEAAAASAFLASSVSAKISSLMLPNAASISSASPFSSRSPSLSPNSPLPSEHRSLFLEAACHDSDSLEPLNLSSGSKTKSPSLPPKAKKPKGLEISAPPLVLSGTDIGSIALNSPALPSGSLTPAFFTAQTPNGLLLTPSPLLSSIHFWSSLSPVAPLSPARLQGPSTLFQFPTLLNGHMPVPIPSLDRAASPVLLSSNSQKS
Summary of the method: as §1

FEV = biological target: T7, FEV (Homo sapiens, UniProt Q99581 1-238); conditions: protein: recombinant; tags: N-terminal GST; dsDNA, one strand shown
T7 sequence: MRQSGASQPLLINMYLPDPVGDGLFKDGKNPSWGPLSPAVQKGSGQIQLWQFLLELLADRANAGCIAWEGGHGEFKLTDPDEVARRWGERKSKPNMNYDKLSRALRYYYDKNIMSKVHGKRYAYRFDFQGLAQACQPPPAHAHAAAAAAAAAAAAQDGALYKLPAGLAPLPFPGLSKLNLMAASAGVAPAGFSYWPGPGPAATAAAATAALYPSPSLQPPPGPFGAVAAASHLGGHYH
Summary of the method: as §1

ETV5 = ETV5 (Homo sapiens, UniProt P41161 1-510); conditions: protein: recombinant; tags: N-terminal GST; dsDNA, one strand shown
Summary of the method: as §1

HSF1 = HSF1 (Homo sapiens, UniProt Q00613 1-529); conditions: protein: recombinant; tags: N-terminal GST; chain copies: 3; dsDNA, one strand shown
Summary of the method: as §1

SPIC = biological target: T8, SPIC (Homo sapiens, UniProt Q8N5J4 1-248); conditions: protein: recombinant; tags: N-terminal GST; dsDNA, one strand shown
T8 sequence: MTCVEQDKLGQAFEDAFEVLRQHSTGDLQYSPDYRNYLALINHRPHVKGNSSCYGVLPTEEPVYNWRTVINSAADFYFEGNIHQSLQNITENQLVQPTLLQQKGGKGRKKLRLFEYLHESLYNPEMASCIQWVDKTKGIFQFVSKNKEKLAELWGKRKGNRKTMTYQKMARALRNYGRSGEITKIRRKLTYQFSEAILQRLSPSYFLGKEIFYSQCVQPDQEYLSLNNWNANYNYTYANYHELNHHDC
Summary of the method: as §1

ELF4 = ELF4 (Homo sapiens, UniProt Q99607 1-663); conditions: protein: recombinant; tags: N-terminal GST; dsDNA, one strand shown
Summary of the method: as §1

ELK4 = biological target: T9, ELK4 (Homo sapiens, UniProt P28324-2 1-405); conditions: protein: recombinant; tags: N-terminal GST; dsDNA, one strand shown
T9 sequence: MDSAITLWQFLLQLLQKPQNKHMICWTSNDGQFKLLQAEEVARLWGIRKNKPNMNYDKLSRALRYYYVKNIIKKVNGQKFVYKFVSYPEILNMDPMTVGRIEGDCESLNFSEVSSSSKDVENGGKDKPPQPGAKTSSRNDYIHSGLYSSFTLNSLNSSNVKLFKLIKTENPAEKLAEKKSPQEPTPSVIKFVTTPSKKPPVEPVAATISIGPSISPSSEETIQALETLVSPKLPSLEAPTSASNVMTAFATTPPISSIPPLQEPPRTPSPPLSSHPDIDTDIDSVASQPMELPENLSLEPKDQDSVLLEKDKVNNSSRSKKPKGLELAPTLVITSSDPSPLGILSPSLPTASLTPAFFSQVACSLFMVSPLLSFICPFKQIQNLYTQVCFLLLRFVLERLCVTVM
Summary of the method: as §1

ELF3 = biological target: T10, ELF3 (Homo sapiens, UniProt P78545 1-371); conditions: protein: recombinant; tags: N-terminal GST; dsDNA, one strand shown
T10 sequence: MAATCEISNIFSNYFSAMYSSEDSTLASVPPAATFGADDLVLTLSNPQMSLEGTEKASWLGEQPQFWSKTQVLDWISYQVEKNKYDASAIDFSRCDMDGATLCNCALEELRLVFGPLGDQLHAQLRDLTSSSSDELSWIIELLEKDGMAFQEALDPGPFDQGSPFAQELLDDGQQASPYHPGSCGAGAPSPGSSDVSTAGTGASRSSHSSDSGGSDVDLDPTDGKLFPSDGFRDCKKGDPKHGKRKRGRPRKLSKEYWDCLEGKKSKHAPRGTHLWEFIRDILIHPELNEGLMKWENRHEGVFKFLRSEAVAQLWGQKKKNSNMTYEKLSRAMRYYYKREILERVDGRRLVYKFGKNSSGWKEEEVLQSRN
Summary of the method: as §1

CRX = CRX (Homo sapiens, UniProt O43186 1-299); conditions: protein: recombinant; tags: N-terminal GST; dsDNA, one strand shown
Summary of the method: as §1

ETV1 = ETV1 (Homo sapiens, UniProt P50549 1-477); conditions: protein: recombinant; tags: N-terminal GST; dsDNA, one strand shown
Summary of the method: as §1

Sequence of HSF1 (Q00613 whole entry): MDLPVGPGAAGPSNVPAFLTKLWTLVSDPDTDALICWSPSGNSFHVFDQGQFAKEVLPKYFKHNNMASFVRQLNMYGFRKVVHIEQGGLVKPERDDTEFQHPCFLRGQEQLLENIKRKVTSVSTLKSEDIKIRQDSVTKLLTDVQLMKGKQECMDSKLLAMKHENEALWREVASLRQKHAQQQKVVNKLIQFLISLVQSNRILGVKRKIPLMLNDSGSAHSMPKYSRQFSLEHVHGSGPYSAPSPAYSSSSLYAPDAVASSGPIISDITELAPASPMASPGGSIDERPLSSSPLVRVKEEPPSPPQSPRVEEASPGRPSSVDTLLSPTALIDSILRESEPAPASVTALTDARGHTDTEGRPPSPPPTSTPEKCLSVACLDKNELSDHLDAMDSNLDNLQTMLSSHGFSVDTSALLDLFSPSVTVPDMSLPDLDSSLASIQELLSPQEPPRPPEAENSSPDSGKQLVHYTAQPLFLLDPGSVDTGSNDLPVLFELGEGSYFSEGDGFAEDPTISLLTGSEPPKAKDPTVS
Sequence of ETV5 (P41161 whole entry): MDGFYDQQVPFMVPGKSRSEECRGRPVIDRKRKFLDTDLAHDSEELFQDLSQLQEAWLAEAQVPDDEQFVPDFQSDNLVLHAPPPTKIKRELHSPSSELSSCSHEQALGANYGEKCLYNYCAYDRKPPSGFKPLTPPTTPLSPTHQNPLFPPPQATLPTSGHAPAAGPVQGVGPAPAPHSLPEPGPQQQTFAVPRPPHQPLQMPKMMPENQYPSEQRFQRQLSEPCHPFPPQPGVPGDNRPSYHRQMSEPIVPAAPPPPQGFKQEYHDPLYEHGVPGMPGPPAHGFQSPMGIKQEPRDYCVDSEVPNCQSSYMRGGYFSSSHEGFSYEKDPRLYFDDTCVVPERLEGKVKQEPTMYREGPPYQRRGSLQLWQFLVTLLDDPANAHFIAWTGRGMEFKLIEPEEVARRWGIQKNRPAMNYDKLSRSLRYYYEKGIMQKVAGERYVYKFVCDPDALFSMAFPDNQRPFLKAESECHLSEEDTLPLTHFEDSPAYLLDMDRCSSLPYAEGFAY
Sequence of CRX (O43186 whole entry): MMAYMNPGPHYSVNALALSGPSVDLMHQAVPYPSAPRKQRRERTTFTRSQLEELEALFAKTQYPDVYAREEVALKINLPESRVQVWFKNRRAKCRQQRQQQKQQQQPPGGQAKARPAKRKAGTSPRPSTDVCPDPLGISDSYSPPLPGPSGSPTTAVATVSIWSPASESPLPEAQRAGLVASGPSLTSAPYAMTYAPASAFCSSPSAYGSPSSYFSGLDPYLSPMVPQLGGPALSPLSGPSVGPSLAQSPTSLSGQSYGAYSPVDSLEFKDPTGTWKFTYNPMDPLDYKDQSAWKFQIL
Sequence of ETV1 (P50549 whole entry): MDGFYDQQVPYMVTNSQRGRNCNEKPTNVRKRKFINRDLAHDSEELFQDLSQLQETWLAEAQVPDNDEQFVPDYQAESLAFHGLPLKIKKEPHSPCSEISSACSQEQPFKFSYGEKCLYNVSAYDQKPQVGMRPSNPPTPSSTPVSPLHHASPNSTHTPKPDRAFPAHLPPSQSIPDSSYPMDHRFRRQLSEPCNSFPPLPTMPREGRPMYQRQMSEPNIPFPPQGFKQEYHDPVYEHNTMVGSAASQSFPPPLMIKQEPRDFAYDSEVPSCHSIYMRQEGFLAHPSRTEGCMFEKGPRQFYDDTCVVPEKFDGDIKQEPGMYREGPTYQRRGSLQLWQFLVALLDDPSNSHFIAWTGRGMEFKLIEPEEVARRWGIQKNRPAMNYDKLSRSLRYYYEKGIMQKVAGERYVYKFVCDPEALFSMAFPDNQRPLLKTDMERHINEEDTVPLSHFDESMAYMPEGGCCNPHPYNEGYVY
Sequence of ELF4 (Q99607 whole entry): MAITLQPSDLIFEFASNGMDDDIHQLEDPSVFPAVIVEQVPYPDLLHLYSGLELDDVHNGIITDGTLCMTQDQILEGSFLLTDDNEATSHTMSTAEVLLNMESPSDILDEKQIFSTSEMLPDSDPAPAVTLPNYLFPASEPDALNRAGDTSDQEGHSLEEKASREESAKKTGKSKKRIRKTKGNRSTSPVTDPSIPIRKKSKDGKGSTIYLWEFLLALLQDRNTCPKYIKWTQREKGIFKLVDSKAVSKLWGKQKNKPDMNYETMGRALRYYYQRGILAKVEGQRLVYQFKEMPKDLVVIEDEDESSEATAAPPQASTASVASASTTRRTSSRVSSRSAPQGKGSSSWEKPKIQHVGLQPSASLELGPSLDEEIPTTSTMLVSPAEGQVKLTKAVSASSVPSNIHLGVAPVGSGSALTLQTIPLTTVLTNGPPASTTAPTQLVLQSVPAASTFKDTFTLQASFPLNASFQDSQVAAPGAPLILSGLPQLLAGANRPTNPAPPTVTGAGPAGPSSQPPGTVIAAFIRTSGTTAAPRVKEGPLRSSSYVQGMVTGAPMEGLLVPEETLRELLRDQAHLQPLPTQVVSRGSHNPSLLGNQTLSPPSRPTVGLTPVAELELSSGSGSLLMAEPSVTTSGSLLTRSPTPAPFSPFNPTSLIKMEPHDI
Sequence of ELF1 (P32519 whole entry): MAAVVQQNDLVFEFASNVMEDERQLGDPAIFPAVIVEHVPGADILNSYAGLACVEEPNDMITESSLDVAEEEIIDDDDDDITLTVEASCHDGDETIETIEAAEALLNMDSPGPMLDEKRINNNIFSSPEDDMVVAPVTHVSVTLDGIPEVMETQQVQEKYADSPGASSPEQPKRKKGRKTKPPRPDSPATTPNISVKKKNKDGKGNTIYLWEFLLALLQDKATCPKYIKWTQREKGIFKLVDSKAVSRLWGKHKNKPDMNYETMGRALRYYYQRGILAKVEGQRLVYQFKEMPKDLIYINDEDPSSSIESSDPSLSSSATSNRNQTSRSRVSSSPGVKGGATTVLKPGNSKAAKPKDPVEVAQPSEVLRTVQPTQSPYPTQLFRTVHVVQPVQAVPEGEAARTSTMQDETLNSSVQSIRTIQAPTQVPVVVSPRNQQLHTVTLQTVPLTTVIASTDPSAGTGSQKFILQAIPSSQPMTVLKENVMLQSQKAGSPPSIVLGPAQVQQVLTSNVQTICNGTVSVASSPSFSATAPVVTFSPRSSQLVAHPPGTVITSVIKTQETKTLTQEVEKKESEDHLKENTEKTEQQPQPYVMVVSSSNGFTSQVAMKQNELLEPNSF
Sequence of SPIB (Q01892 whole entry): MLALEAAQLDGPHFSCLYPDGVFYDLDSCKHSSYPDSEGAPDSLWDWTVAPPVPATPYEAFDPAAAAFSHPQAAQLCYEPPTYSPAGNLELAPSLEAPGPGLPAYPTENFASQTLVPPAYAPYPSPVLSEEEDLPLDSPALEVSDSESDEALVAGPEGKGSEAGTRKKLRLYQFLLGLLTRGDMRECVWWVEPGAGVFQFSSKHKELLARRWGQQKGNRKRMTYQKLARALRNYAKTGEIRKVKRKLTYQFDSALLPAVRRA

Q: CTTGGC was tested. Which binding signal (FLI1) did it give?
A: 1.19 fold enrichment (6-mer frequency, TF over GST control)

Q: And the binding signal (ELK1)?
A: 1.23 fold enrichment (6-mer frequency, TF over GST control)

Q: What about the binding signal (GABPA) of the same sequence?
A: 1.25 fold enrichment (6-mer frequency, TF over GST control)

Q: And the binding signal (ERG)?
A: 1.12 fold enrichment (6-mer frequency, TF over GST control)

Q: What about the binding signal (ELF1) of the same sequence?
A: 1.14 fold enrichment (6-mer frequency, TF over GST control)

Q: And the binding signal (EHF)?
A: 1.22 fold enrichment (6-mer frequency, TF over GST control)

Q: What about the binding signal (SPI1) of the same sequence?
A: 1.18 fold enrichment (6-mer frequency, TF over GST control)

Q: And the binding signal (SPIB)?
A: 1.2 fold enrichment (6-mer frequency, TF over GST control)

Q: What about the binding signal (ELK3) of the same sequence?
A: 1.18 fold enrichment (6-mer frequency, TF over GST control)

Q: What about the binding signal (FEV) of the same sequence?
A: 1.24 fold enrichment (6-mer frequency, TF over GST control)

Q: And the binding signal (ETV5)?
A: 1.1 fold enrichment (6-mer frequency, TF over GST control)

Q: What about the binding signal (HSF1) of the same sequence?
A: 1.03 fold enrichment (6-mer frequency, TF over GST control)

Q: And the binding signal (SPIC)?
A: 1.14 fold enrichment (6-mer frequency, TF over GST control)

Q: And the binding signal (ELF4)?
A: 1.21 fold enrichment (6-mer frequency, TF over GST control)

Q: And the binding signal (ELK4)?
A: 1.42 fold enrichment (6-mer frequency, TF over GST control)

Q: And the binding signal (ELF3)?
A: 1.19 fold enrichment (6-mer frequency, TF over GST control)

Q: What about the binding signal (CRX) of the same sequence?
A: 1.03 fold enrichment (6-mer frequency, TF over GST control)

Q: What about the binding signal (ETV1) of the same sequence?
A: 1.15 fold enrichment (6-mer frequency, TF over GST control)
